The campaign covered roughly 370,000 compounds. About 2,300 (0.62%) were called active.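 The calls were made as follows: active = lowest replicate activation of at least 40%, so every replicate reaches that level; inactive = the rest.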 This excerpt belongs to a sample that is enriched for actives.
test: GLuc luminescence reporter in INS-1E cells, primary screen for activators of glucose-dependent secretion of insulin (AID 743287); settings: INS-1E GLuc reporter insulin secretion, 2-3 h, at 16.6 µM, stronger effect = higher value;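 also: 0% = median of neutral control wells and 100% = median of IBMX positive control wells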

Structure (SMILES)	activation
CCSc1ncnc2c(C#N)c3n(c12)CCCCC3	47.4% (active)
CCCc1cc(=O)oc2c(C)c(OCC(=O)NCc3ccccn3)ccc12	11.9% (inactive)
O=C(c1cnccn1)N1CC(=O)N2[C@H](C1)[C@@H](c1ccc(C#CC3CCCCC3)cc1)[C@@H]2CO	1.34% (inactive)
C[C@H](CO)N1C[C@H](C)[C@@H](CN(C)CC2CC2)OCCCC[C@H](C)Oc2ccc(NC(=O)Cc3ccccc3)cc2C1=O	7.71% (inactive)
C[C@@H]1CN([C@H](C)CO)C(=O)c2cccc(NC(=O)c3ccncc3)c2O[C@@H]1CN(C)S(=O)(=O)c1cn(C)cn1	8.83% (inactive)
COC(=O)c1c(C)oc(C)c1S(=O)(=O)NCc1ccc(Cl)cc1	15.9% (inactive)
Fc1c(F)c(C(F)(F)F)c(F)c(F)c1N1CCN(c2ccc3nnc(C(F)(F)F)n3n2)CC1	57% (active)
CC1CCN(c2nc3c(c(=O)[nH]c(=O)n3C)n2CCCc2ccccc2)CC1	3.62% (inactive)
CCOC(=O)C1(Cc2cccc(OC)c2)CCCN(S(=O)(=O)c2cccnc2)C1 (stereo not drawn)	-3.61% (inactive)
N#Cc1ccc(-c2ccc([C@@H]3[C@H]4CNC[C@@H]3N4Cc3ccc4c(c3)OCO4)cc2)cc1	3.4% (inactive)
COc1ccc(CN2[C@@H](CO)[C@@H]3c4ccccc4N(C(=O)Nc4ccccc4)C[C@@H]32)cc1	-18.4% (inactive)
COCC(=O)Nc1ccc2c(c1)OC[C@@H](C)N(Cc1ccccc1C(=O)O)C[C@@H](C)[C@H](OC)CN(C)C2=O	4.87% (inactive)
NC(=O)COc1ccccc1C(=O)NC12CC3CC(CC(C3)C1)C2	17.8% (inactive)
C/C(=N/NC(=O)CSc1ccccn1)c1ccc([N+](=O)[O-])cc1	3.45% (inactive)
COc1ccc2c3c(n(C)c2c1)[C@@H](CO)NCC31CN(S(=O)(=O)c2cccc(C)c2)C1	14.9% (inactive)
CCOc1ccc(CCNC(=O)COC(=O)c2c(OC)cccc2OC)cc1OCC	19.6% (inactive)
COc1cccc(C#Cc2cnc3c(c2)C(=O)N([C@H](C)CO)C[C@@H](C)[C@@H](CN(C)C(=O)C2CCC2)O3)c1	-5.49% (inactive)
Cc1ccccc1-c1ccc([C@H]2[C@@H](CO)N3C(=O)CN(C(=O)c4cccnc4)C[C@@H]23)cc1	-14.5% (inactive)
C/C=C/c1ccc(OCCOc2ccc(C=O)cc2OC)c(OC)c1	10.7% (inactive)

From PubChem BioAssay AID743287 (Broad Institute, 2014)
